Reference: PMC7862700, “An all-to-all approach to the identification of sequence-specific readers for epigenetic DNA modifications on cytosine”

Assays:
Experiment in all cases: DAPPL (digital affinity profiling via proximity ligation, sequencing); 10 mM Tris-HCl pH 7.5, 50 mM NaCl, 1 mM DTT, 4% glycerol, room temperature, 30 min; GST-TFs on glutathione beads, 16-mer random dsDNA library, 0.1% formaldehyde crosslink after washing; high values mean tight binding
[1] = target: T1, FLI1 (Homo sapiens, UniProt Q01543 1-452); details: protein: recombinant; tags: N-terminal GST; dsDNA, one strand shown
T1 sequence: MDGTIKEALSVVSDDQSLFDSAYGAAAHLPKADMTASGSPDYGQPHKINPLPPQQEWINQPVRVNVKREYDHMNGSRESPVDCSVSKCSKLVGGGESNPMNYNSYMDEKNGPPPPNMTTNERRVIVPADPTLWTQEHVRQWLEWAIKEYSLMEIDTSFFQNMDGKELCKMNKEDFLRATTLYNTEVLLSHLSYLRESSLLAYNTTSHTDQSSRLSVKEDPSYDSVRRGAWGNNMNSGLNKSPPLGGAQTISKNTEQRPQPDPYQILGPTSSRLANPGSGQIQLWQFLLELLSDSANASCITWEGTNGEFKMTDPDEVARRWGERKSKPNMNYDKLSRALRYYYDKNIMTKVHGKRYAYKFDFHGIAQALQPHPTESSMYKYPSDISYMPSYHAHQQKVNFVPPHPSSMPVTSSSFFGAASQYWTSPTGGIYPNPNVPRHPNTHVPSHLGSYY
Method in brief: (§1)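 GST fusions of human transcription factors were expressed in yeast and captured with glutathione beads. Once given DNA barcodes and pooled alongside a tag-only sample, they were incubated for 30 min at room temperature with 200 nmole of a random double-stranded 16-mer DNA library in Tris/NaCl/DTT/glycerol buffer, then washed, crosslinked (0.1% formaldehyde), proximity-ligated, PCR-amplified and sequenced on an Illumina NextSeq500. The binding signal of each hexamer is its read frequency for a factor divided by its frequency for the tag-only sample.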

[2] = target: T2, ELK1 (Homo sapiens, UniProt P19419 1-428); details: protein: recombinant; tags: N-terminal GST; dsDNA, one strand shown
T2 sequence: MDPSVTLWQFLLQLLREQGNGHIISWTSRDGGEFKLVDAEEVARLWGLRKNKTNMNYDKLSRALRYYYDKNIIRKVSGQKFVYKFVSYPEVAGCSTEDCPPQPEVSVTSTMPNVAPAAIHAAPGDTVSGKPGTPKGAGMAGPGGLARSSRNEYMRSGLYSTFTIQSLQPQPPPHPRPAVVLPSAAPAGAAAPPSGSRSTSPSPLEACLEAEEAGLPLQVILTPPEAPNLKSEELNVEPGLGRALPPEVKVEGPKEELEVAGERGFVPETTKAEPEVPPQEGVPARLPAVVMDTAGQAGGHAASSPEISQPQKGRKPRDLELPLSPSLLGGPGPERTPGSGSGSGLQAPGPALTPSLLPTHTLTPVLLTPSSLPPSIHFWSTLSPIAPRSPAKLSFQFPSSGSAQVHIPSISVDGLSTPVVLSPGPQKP
Method in brief: as §1

[3] = target: T3, GABPA (Homo sapiens, UniProt Q06546 1-454); details: protein: recombinant; tags: N-terminal GST; dsDNA, one strand shown
T3 sequence: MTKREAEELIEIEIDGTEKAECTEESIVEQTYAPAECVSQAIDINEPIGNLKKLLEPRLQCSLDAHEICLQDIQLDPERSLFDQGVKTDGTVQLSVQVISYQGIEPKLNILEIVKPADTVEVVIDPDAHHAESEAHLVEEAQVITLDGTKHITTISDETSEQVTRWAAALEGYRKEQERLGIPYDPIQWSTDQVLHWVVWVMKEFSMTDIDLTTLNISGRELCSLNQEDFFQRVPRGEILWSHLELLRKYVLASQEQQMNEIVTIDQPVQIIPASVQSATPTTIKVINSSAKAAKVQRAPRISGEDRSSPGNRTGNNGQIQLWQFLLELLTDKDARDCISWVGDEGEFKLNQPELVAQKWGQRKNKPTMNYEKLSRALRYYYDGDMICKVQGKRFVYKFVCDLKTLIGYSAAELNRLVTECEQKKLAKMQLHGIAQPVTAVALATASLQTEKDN
Method in brief: as §1

[4] = target: T4, ERG (Homo sapiens, UniProt P11308 1-479); details: protein: recombinant; tags: N-terminal GST; dsDNA, one strand shown
T4 sequence: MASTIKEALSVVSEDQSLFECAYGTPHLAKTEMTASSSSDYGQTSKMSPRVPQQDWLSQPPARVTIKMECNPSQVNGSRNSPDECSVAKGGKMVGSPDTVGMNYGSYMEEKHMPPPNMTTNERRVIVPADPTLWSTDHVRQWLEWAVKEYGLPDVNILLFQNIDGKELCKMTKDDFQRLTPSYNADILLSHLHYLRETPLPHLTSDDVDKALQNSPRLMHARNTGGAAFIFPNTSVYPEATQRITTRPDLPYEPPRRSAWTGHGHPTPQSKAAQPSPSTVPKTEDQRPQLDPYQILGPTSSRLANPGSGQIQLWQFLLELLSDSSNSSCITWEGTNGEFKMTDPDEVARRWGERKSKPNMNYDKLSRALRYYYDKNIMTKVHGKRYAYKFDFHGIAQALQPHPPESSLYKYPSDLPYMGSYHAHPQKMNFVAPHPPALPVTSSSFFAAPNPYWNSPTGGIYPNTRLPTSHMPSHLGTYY
Method in brief: as §1

[5] = target: ELF1 (Homo sapiens, UniProt P32519 1-619); details: protein: recombinant; tags: N-terminal GST; dsDNA, one strand shown
Sequence of ELF1 (P32519 whole entry): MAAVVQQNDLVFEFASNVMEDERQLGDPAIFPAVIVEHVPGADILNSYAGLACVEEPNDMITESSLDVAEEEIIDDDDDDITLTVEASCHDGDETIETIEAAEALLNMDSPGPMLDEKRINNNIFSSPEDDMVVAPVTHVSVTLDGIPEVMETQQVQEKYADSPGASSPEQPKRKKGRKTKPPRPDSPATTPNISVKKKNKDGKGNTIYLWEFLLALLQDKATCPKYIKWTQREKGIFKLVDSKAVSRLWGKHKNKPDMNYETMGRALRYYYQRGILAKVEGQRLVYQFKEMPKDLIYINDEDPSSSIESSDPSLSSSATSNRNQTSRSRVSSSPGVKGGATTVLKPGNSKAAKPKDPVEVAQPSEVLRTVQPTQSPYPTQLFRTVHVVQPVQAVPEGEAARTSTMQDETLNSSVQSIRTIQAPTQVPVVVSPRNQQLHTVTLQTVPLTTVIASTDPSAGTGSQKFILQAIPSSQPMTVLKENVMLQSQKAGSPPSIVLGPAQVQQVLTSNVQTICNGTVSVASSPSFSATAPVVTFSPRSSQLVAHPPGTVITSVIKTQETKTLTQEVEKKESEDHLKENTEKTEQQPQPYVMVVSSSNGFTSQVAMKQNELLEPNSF
Method in brief: as §1

[6] = target: T5, EHF (Homo sapiens, UniProt Q9NZC4 1-300); details: protein: recombinant; tags: N-terminal GST; dsDNA, one strand shown
T5 sequence: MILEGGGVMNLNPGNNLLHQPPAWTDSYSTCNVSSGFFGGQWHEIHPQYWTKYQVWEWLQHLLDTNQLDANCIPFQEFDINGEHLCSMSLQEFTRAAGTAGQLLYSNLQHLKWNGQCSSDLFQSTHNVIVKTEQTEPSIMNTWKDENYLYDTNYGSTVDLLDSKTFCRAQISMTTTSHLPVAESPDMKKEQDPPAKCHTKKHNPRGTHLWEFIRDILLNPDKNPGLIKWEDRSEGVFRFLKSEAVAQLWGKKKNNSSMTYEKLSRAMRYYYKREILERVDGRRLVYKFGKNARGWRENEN
Method in brief: as §1

[7] = target: SPI1 (Homo sapiens, UniProt P17947 1-270); details: protein: recombinant; tags: N-terminal GST; dsDNA, one strand shown
Method in brief: as §1

[8] = target: SPIB (Homo sapiens, UniProt Q01892 1-262); details: protein: recombinant; tags: N-terminal GST; dsDNA, one strand shown
Sequence of SPIB (Q01892 whole entry): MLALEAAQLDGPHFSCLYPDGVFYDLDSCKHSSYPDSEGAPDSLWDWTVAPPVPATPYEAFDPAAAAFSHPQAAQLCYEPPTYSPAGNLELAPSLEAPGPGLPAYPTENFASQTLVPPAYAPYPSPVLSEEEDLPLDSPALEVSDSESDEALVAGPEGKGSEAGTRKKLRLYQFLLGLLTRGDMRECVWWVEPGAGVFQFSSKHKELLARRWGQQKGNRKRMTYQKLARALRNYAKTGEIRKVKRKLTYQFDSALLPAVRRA
Method in brief: as §1

[9] = target: T6, ELK3 (Homo sapiens, UniProt P41970 1-407); details: protein: recombinant; tags: N-terminal GST; dsDNA, one strand shown
T6 sequence: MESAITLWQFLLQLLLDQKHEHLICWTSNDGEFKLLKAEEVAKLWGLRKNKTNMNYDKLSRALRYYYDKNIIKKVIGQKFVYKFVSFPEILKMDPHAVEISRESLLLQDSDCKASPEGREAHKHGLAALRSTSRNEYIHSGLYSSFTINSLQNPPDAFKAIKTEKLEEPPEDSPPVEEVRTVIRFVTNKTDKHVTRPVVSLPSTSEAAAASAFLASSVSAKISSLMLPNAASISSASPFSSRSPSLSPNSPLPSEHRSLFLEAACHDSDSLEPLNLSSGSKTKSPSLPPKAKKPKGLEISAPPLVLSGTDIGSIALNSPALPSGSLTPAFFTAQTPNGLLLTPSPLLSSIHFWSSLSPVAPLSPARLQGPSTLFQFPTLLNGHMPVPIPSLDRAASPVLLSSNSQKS
Method in brief: as §1

[10] = target: T7, FEV (Homo sapiens, UniProt Q99581 1-238); details: protein: recombinant; tags: N-terminal GST; dsDNA, one strand shown
T7 sequence: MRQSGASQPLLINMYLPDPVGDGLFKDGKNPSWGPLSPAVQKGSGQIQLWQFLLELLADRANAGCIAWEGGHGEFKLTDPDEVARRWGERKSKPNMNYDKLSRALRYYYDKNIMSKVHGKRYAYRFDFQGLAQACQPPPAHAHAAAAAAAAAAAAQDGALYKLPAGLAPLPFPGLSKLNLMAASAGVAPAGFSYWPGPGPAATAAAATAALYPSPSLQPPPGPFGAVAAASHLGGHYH
Method in brief: as §1

[11] = target: ETV5 (Homo sapiens, UniProt P41161 1-510); details: protein: recombinant; tags: N-terminal GST; dsDNA, one strand shown
Sequence of ETV5 (P41161 whole entry): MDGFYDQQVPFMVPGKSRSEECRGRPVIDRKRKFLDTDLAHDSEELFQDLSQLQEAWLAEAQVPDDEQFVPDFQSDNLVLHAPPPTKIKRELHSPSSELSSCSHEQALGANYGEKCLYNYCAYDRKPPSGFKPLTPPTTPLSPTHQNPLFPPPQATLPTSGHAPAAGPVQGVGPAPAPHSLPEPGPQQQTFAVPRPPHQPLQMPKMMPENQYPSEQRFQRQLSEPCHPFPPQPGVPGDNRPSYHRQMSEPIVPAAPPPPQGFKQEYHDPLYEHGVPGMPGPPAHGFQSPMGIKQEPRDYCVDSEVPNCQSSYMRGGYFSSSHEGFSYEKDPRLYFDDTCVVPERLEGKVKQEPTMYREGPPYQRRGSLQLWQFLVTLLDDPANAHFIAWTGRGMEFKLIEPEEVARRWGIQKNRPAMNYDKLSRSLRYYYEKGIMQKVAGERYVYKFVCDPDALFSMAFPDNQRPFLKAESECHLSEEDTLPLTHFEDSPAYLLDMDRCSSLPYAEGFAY
Method in brief: as §1

[12] = target: HSF1 (Homo sapiens, UniProt Q00613 1-529); details: protein: recombinant; tags: N-terminal GST; chain copies: 3; dsDNA, one strand shown
Sequence of HSF1 (Q00613 whole entry): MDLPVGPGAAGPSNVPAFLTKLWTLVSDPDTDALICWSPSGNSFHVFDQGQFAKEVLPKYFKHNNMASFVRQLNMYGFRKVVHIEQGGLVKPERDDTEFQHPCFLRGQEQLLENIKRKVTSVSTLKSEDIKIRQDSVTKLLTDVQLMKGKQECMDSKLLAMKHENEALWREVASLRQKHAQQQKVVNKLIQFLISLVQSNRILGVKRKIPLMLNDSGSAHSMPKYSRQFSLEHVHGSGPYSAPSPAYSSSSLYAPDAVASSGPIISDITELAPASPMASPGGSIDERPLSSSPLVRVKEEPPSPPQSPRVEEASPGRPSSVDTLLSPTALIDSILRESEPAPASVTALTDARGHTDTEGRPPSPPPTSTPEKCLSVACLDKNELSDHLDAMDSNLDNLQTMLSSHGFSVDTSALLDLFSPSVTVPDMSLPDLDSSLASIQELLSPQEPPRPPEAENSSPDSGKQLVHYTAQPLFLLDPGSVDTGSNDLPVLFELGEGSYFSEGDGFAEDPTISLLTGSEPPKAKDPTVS
Method in brief: as §1

[13] = target: T8, SPIC (Homo sapiens, UniProt Q8N5J4 1-248); details: protein: recombinant; tags: N-terminal GST; dsDNA, one strand shown
T8 sequence: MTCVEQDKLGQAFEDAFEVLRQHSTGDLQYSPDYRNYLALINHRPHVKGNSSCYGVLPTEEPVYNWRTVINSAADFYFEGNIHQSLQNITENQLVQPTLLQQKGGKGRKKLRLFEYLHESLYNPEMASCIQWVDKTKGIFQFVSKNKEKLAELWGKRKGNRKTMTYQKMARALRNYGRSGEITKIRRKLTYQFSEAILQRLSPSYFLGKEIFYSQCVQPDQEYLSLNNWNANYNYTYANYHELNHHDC
Method in brief: as §1

[14] = target: ELF4 (Homo sapiens, UniProt Q99607 1-663); details: protein: recombinant; tags: N-terminal GST; dsDNA, one strand shown
Sequence of ELF4 (Q99607 whole entry): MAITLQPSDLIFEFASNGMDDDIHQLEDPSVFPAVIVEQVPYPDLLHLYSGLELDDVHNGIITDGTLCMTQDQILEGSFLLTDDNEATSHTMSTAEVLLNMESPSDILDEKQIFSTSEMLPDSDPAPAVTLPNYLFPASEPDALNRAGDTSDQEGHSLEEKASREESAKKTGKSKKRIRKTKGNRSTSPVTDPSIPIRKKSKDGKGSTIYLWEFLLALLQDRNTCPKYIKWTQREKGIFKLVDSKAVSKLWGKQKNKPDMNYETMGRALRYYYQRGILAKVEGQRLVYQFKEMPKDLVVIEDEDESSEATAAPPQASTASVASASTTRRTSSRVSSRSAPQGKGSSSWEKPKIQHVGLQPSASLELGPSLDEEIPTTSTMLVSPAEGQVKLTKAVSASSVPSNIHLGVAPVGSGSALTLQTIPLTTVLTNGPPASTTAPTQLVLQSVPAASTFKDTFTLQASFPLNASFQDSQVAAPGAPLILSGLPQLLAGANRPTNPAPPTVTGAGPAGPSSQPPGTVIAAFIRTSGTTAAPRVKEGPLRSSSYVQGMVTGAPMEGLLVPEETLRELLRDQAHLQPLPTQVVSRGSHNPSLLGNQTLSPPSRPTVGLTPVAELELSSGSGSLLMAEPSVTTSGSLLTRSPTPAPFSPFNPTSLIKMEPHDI
Method in brief: as §1

[15] = target: T9, ELK4 (Homo sapiens, UniProt P28324-2 1-405); details: protein: recombinant; tags: N-terminal GST; dsDNA, one strand shown
T9 sequence: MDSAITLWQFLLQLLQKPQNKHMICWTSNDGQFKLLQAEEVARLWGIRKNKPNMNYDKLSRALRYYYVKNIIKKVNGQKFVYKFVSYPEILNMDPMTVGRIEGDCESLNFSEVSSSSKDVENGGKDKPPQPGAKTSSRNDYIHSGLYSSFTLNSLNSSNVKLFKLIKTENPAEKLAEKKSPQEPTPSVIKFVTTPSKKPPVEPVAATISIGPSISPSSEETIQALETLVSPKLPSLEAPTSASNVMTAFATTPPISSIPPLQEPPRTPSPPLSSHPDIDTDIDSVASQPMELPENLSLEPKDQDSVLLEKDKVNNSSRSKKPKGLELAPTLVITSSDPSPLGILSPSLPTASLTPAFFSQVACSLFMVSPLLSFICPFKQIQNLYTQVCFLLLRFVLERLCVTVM
Method in brief: as §1

[16] = target: T10, ETV2 (Homo sapiens, UniProt O00321 1-342); details: protein: recombinant; tags: N-terminal GST; dsDNA, one strand shown
T10 sequence: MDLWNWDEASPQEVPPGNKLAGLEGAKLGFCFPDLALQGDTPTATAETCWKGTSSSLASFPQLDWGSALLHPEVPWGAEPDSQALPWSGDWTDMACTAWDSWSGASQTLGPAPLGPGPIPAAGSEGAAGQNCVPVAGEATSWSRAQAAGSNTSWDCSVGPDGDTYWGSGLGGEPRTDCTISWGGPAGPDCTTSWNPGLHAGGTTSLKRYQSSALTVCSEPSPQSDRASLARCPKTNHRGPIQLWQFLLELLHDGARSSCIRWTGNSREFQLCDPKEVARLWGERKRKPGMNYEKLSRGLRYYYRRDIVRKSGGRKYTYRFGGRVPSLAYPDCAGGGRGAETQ
Method in brief: as §1

[17] = target: T11, ELF3 (Homo sapiens, UniProt P78545 1-371); details: protein: recombinant; tags: N-terminal GST; dsDNA, one strand shown
T11 sequence: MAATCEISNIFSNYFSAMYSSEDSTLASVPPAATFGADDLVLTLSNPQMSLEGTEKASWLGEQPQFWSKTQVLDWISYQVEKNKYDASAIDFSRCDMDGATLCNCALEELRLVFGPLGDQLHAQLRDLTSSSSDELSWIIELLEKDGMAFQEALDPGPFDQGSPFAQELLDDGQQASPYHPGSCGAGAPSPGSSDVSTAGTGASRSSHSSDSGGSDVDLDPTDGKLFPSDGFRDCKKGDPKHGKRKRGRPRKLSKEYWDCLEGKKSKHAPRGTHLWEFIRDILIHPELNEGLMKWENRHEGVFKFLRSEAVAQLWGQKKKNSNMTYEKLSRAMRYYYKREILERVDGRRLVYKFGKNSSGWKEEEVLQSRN
Method in brief: as §1

[18] = target: CRX (Homo sapiens, UniProt O43186 1-299); details: protein: recombinant; tags: N-terminal GST; dsDNA, one strand shown
Sequence of CRX (O43186 whole entry): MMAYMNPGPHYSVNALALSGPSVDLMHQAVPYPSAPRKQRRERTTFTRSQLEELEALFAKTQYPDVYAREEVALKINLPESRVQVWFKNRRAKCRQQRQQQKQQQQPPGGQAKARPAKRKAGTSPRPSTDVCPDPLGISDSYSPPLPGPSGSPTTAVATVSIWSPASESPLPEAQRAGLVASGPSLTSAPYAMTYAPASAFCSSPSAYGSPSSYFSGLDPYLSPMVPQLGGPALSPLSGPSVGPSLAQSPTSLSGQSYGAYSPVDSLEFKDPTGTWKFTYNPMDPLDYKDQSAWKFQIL
Method in brief: as §1

[19] = target: ETV1 (Homo sapiens, UniProt P50549 1-477); details: protein: recombinant; tags: N-terminal GST; dsDNA, one strand shown
Sequence of ETV1 (P50549 whole entry): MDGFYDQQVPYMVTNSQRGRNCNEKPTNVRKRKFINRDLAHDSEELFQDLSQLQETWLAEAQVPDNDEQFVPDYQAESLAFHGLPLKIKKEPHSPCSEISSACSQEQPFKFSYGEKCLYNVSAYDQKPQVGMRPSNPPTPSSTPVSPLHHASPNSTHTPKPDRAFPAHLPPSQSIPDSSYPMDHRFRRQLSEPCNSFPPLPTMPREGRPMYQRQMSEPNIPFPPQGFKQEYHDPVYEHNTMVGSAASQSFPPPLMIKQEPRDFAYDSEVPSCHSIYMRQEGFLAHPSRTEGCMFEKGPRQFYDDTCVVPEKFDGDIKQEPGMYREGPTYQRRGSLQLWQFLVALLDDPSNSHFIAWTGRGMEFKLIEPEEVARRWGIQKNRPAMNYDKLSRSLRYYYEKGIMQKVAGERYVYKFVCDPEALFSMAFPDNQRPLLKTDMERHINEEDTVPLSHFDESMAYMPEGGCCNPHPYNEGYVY
Method in brief: as §1

TTCCCC
binding signal [1]: 1.74 fold enrichment (6-mer frequency, TF over GST control)
binding signal [2]: 1.58 fold enrichment (6-mer frequency, TF over GST control)
binding signal [3]: 1.71 fold enrichment (6-mer frequency, TF over GST control)
binding signal [4]: 1.67 fold enrichment (6-mer frequency, TF over GST control)
binding signal [5]: 1.72 fold enrichment (6-mer frequency, TF over GST control)
binding signal [6]: 1.68 fold enrichment (6-mer frequency, TF over GST control)
binding signal [7]: 2.54 fold enrichment (6-mer frequency, TF over GST control)
binding signal [8]: 1.66 fold enrichment (6-mer frequency, TF over GST control)
binding signal [9]: 1.61 fold enrichment (6-mer frequency, TF over GST control)
binding signal [10]: 1.64 fold enrichment (6-mer frequency, TF over GST control)
binding signal [11]: 1.71 fold enrichment (6-mer frequency, TF over GST control)
binding signal [12]: 1.42 fold enrichment (6-mer frequency, TF over GST control)
binding signal [13]: 1.87 fold enrichment (6-mer frequency, TF over GST control)
binding signal [14]: 1.78 fold enrichment (6-mer frequency, TF over GST control)
binding signal [15]: 1.48 fold enrichment (6-mer frequency, TF over GST control)
binding signal [16]: 1.8 fold enrichment (6-mer frequency, TF over GST control)
binding signal [17]: 1.64 fold enrichment (6-mer frequency, TF over GST control)
binding signal [18]: 1.44 fold enrichment (6-mer frequency, TF over GST control)
binding signal [19]: 1.69 fold enrichment (6-mer frequency, TF over GST control)
